The values that follow come from PubChem BioAssay (NCATS).

The nature of assay [1]: Primary qHTS for inhibitors of nuclear receptor binding SET domain protein 2 (NSD2) in an RCH-ACV wild type WT cells (2C) (AID 1645877). Further: nearly all actives have a fitted effect of over 70% in size. Further: potency means the concentration at half of the fitted maximal effect. On activity change, negative = cell killing: on the % scale 0 is the no-effect control and ±100 the full control effect.
Assay [2] concerns the target Glutathione peroxidase 1 (Homo sapiens) (UniProt P07203). The assay can be described thus: Primary qHTS Assay for Inhibitors of Recombinant Selenoprotein Glutathione Peroxidase 1 (GPX1) (AID 1845191). Further: nearly all actives have a fitted effect of over 65% in size. On activity, negative = inhibition: on the % scale 0 is the no-effect control and ±100 the full control effect. In outline:
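GR-coupled readout: NADPH consumption tracked by fluorescence, ex 340/em 450 nm, at t=0 and after 15 min at RT. Final mix 10 nM GPX1, 1 mM GSH, 0.5 mM CHP, 0.5 mM NADPH, 100 nM GR, 0.01% BSA, following 30 min enzyme–compound preincubation.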
Background: qHTS replaces the single test concentration by a dilution series.

Assay [3] has as its target Phospholipid hydroperoxide glutathione peroxidase GPX4 (Homo sapiens) (UniProt P36969). The assay can be described thus: Primary qHTS Assay for Inhibitors of Recombinant Selenoprotein Glutathione Peroxidase 4 (GPX4) (AID 1845192). Further: nearly all actives have a fitted effect of over 65% in size. On activity change, negative = inhibition: series mostly up to about 50 µM; on the % scale 0 is the no-effect control and ±100 the full control effect. In outline: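 Steps: GPX4 plus compound, 30 min RT; add GR/GSH/NADPH master mix; start with cumene hydroperoxide; read 340/450 nm fluorescence at 0 and 15 min. Finals were 200 nM GPX4, 1 mM GSH, 0.5 mM CHP, 0.5 mM NADPH, 100 nM GR.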

For assay [4], the target named is Luciferin 4-monooxygenase (Photinus pyralis) (UniProt P08659). The assay can be described thus: Primary firefly luciferase (FLuc) qHTS assay for identification of artifact compounds. (AID 1845220). Further: nearly all actives have a fitted effect of over 60% in size.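 On activity change, negative = inhibition: series mostly up to about 54 µM; plate controls were DMSO vehicle for no effect and no enzyme for full effect.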 In outline: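 Titrated compounds were incubated 15 min at RT, protected from light, with luciferin and ATP at 10 uM; reaction started with 10 nM FLuc, luminescence imaged at 5 min, and concentration-response fitted by Hill equation.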

Assay [5] is described as follows: Primary fluorescence-based thiol-reactive (MSTI) qHTS assay for identification of artifact compounds. (AID 1845221). Further: nearly all actives have a fitted effect of over 65% in size. Further: potency means the concentration at half of the fitted maximal effect.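 On activity change, negative = thiol reactive: series mostly up to about 54 µM; thiol-reactive compounds lower the probe fluorescence signal.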 In outline: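 Reactivity toward the thiol probe MSTI (4 uM) is scored by fluorescence at Ex/Em 525/598 nm after 1 h at room temperature. Acetyl-MSTI and MSTI define the activity scale.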
Assay [6] has as its system Nanoluciferase (engineered Oplophorus gracilirostris luciferase). The assay can be described thus: Primary Nanoluciferase (NLuc) qHTS assay for identification of artifact compounds. (AID 1845222).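 Further: NLuc secreted into diluted conditioned medium of S16 cells; series mostly up to about 54 µM; 0% = DMSO and -100% = no enzyme.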 In outline:
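qHTS format, against NLuc in S16 cell-conditioned medium. Nano-Glo substrate 1:100 was added after 15 min at room temperature. Luminescence was taken after a further 5 min.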

Several values for one entry are separate records, joined by “and”; a condition that tells them apart may be missing. Equal values may be shown once. A number with no mark means an inactive call. Results filed as inconclusive are left out. Activity calls are given as the source filed them. The call rests on the fitted dose curve; in most records, active means well fitted curve in the direction sought with a large enough effect; inconclusive means small, poorly fitted or top-dose-only effect, or another doubt; inactive means no such curve, though single readings can be large; an effect the other way counts as inactive or inconclusive.

Chain of Phospholipid hydroperoxide glutathione peroxidase GPX4 (Homo sapiens) (P36969 whole entry, looked up): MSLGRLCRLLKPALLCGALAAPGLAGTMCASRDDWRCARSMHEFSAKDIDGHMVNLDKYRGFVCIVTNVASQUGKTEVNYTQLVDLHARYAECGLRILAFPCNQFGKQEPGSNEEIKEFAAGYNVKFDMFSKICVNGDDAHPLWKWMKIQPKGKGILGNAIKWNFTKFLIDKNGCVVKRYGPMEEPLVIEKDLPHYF
Chain of Glutathione peroxidase 1 (Homo sapiens) (P07203 whole entry, looked up): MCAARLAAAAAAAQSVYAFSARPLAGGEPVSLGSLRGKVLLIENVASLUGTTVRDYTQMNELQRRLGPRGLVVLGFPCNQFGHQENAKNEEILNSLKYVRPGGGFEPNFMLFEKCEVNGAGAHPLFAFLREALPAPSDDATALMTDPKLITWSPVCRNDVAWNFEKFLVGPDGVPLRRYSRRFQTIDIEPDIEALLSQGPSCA

For the compound `CC(=O)N1CCN(C(=O)Cc2ccc(Nc3ncc(F)c(Nc4ccc(C(=O)Nc5ccccc5Cl)cc4)n3)cc2)CC1`, in assay [1], the Potency is 2050 nM (active). For the same compound, the Potency entry in assay [2], in assay [3], in assay [4], in assay [5] and in assay [6] was “inactive” each time.
For the compound `COc1cc(C)c(C(=O)O[C@H]2[C@@H](OC(C)=O)[C@H](n3ccc(=O)[nH]c3=O)O[C@@H]2CO)c(OC)c1`, the Potency entry in assay [1], in assay [2], in assay [3], in assay [4], in assay [5] and in assay [6] was “inactive” in each case.
For the compound `C[C@@H]1O[C@@H](O[C@H]2[C@H](OC(=O)[C@]34CCC(C)(C)C[C@H]3C3=CCC5[C@@]6(C)C[C@H](O)[C@H](O[C@@H]7O[C@H](CO)[C@@H](O)[C@H](O)[C@H]7O)[C@@](C)(CO)C6[C@H](O)C[C@@]5(C)[C@]3(C)CC4)OC[C@H](O)[C@@H]2O)[C@H](O)[C@H](O)[C@H]1O[C@@H]1OC[C@@H](O)[C@H](O[C@@H]2OC[C@](O)(CO)[C@H]2O)[C@H]1O` (stereo partly specified), the activity change, negative = cell killing in assay [1] was -13.7% [at 9.23 µM]. The outcome is “inactive [at 9.52 µM]” in assay [2] and “inactive [at 9.73 µM]” in assay [3]. In addition, the activity change, negative = inhibition in assay [4] is 1.22% [at 11.6 µM]. Besides, the activity change, negative = thiol reactive in assay [5] was 350% [at 11.5 µM]. Moreover, the activity, negative = inhibition in assay [6] was 0% [at 11.6 µM].
With `CC(C)C(C(=O)N(C)C(C)C(N)=O)N(C)C(=O)C1CCCN1C(=O)/C=C/C=C/C(O)C(C)O` (stereo unspecified), the Potency result in assay [1], in assay [2], in assay [3], in assay [4], in assay [5] and in assay [6] was “inactive” throughout.
Take `CC1OC(OC2C(C)OC(OC3C(OC(=O)C45CCC(C)(C)CC4C4=CCC6C7(C)CCC(OC8OC(C(=O)O)C(O)C(O)C8OC8OC(CO)C(O)C(OC9OC(C)C(O)C(O)C9O)C8O)C(C)(CO)C7CCC6(C)C4(C)CC5)OC(CO)C(O)C3O)C(O)C2O)C(O)C(O)C1O` (stereo unspecified): in assay [1], the activity change, negative = cell killing was 3.53% [at 9.23 µM]. Moreover, the results for the activity, negative = inhibition in assay [2] and in assay [6] were -14% [at 9.52 µM] and 2.74% [at 11.6 µM], respectively. In addition, the activity change, negative = inhibition in assay [3] was -14.3% [at 9.73 µM]; in assay [4], -4.3% [at 11.6 µM]. Moreover, in assay [5], the activity change, negative = thiol reactive was 122% [at 11.5 µM].
As to `COC(=O)N1CCC(n2ncc3c(N4CCOCC4)nc(-c4ccc(NC(=O)Nc5ccc(CO)cc5)cc4)nc32)CC1`, the Potency in assay [1] was 18.3 nM (active). For the same compound, the Potency entry in assay [2], in assay [3], in assay [4], in assay [5] and in assay [6] was “inactive” each time.
Turning to `C/C=C1\[C@H](OC2OC(COC3OC(CO)C(O)C(O)C3O)C(O)C(O)C2O)OC=C(C(=O)OC)[C@H]1CC(=O)OCCc1ccc(O)cc1` (stereo partly specified), the Potency result in assay [1], in assay [2], in assay [3], in assay [4] and in assay [6] was “inactive” throughout. Moreover, the Potency in assay [5] was 5610 nM (active).
Regarding `C[C@@H]1O[C@@H](O[C@H]2[C@H](O[C@H]3CC[C@@]4(C)C(CC[C@]5(C)C4CC=C4[C@@H]6CC(C)(C)CC[C@]6(C(=O)O[C@@H]6OC[C@H](O)[C@H](O)[C@H]6O[C@@H]6O[C@@H](C)[C@H](O[C@@H]7O[C@H](CO)[C@@H](O)[C@H](O)[C@H]7O)[C@H](O)[C@H]6O)[C@H](O)C[C@]45C)C3(C)C)O[C@H](CO)[C@@H](O[C@@H]3OC[C@@H](O)[C@H](O)[C@H]3O)[C@@H]2O)[C@H](O)[C@H](O)[C@H]1O` (stereo partly specified), in assay [1], the activity change, negative = cell killing was -15.2% [at 9.23 µM]. Besides, the results for the activity, negative = inhibition in assay [2] and in assay [6] were -13.9% [at 9.52 µM] and 3.16% [at 11.6 µM], respectively. Besides, the outcome in assay [3] is “inactive [at 9.73 µM]”. Further, in assay [4], the activity change, negative = inhibition was -1.49% [at 11.6 µM]. In addition, the activity change, negative = thiol reactive in assay [5] is 113% [at 11.5 µM].
For the compound `COC(=O)CC(O)C1OC(c2ccccc2)C(O)C1O` (stereo unspecified), the Potency entry in assay [1], in assay [2], in assay [3], in assay [4] and in assay [6] was “inactive” each time. For the same compound, in assay [5], the Potency is 8440 nM (active).
With `C=CC1C(OC2OC(CO)C(O)C(O)C2O)OC=C(C(=O)OC)C1CC1CC(=O)CC(CCc2ccc(O)cc2)O1` (stereo unspecified), the Potency result in assay [1], in assay [2], in assay [3], in assay [4], in assay [5] and in assay [6] was “inactive” each time.
As to `CC(=O)OC1C[C@@]2(C)[C@@H](CC[C@@H](C)[C@]23Cc2c(O)cc4c(c2O3)CNC4=O)C(C)(C)[C@@H]1O` (stereo partly specified), the Potency entry in assay [1], in assay [2], in assay [3], in assay [4], in assay [5] and in assay [6] was “inactive” throughout.
`CC[C@]12C=CCN3CC[C@@]4(c5cc([C@@]6(C(=O)OC)C[C@H]7C[C@@H](C(C)(F)F)CN(Cc8c6[nH]c6ccccc86)C7)c(OC)cc5N(C)[C@H]4[C@@](O)(C(=O)OC)[C@@H]1OC(C)=O)[C@@H]32`: the Potency in assay [1] is 87.9 nM (active). The Potency entry in assay [2], in assay [3], in assay [4], in assay [5] and in assay [6] was “inactive” throughout.
Turning to `COc1cc2c(cc1O)[C@H](c1ccc(O[C@@H]3O[C@H](CO)[C@@H](O)[C@H](O)[C@H]3O)c(OC)c1)[C@@H](CO)[C@](O)(CO)C2`, the Potency result in assay [1], in assay [2], in assay [3], in assay [4] and in assay [6] was “inactive” throughout. The Potency in assay [5] was 5190 nM (active).
`CC1CC(O)C2(OC1=O)OC1C(O)C3C4CCC5CC(OC6OC(CO)C(O)C(O)C6OC6OC(C)C(O)C(O)C6O)CCC5(C)C4CCC3(C)C1C2C` (stereo unspecified): the Potency result in assay [1], in assay [2], in assay [3], in assay [4], in assay [5] and in assay [6] was “inactive” in each case.
On to `CC(C)[C@@H](CS(=O)(=O)C(C)C)N1C(=O)[C@@](C)(CC(=O)O)C[C@H](c2cccc(Cl)c2)[C@H]1c1ccc(Cl)cc1`, for which the Potency in assay [1] is 515 nM (active) and 662 nM (active). For the same compound, the Potency result in assay [2], in assay [3], in assay [4], in assay [5] and in assay [6] was “inactive” each time.
In the case of `Cc1nc(Nc2n[nH]c3c2CN(C(=O)NC(CN(C)C)c2ccccc2)C3(C)C)c2sccc2n1` (stereo unspecified), the Potency in assay [1] was 5.2 nM (active). Further, the Potency result in assay [2], in assay [3], in assay [4], in assay [5] and in assay [6] was “inactive” in each case.
